{"source": "PubChem BioAssay (NCI)", "note": "This is part of a sample that, as a whole, favours compounds with a hit. Of some 83,000 tested, about 20% had one in any assay.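 Activity criterion: percent growth below 10, measured after cells in 96-well plates were exposed to a single compound concentration for 48 hours.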 Active and inactive are the calls of the source.", "data": [{"system": "HL-60(TB) leukemia", "assay": "NCI-60 one-dose screen, 48 h (100 = growth as untreated, 0 = no growth, -100 = all killed)", "details": "10 µM unless noted", "values": [{"molecule": "O=C(CSc1nc2c(n1Nc1ccccc1)-c1ccccc1SC2)Nc1nc(-c2ccc(Cl)cc2)cs1", "growth": "104% (inactive)"}, {"molecule": "COc1ccc(/C=C2/C(=O)Nc3cc(Cl)c(-c4csc(N)n4)cc32)cc1", "growth": "8.08% (active)"}, {"molecule": "CCOC(=O)C1CSC(C)(C(=O)OCC)N1", "note": "(stereo unspecified)", "growth": "83.8% (inactive)"}, {"molecule": "Nc1c(-c2nc3ccccc3c(=O)[nH]2)nnn1-c1ccc(Cl)cc1", "growth": "94% (inactive)"}, {"molecule": "Clc1cccc(Nc2nc(Nc3cnc4ccccc4c3)c3[nH]cnc3n2)c1", "growth": "121% (inactive)"}, {"molecule": "Cc1ccc(SC2c3ccc(C)cc3Oc3nc(N)c(C#N)c(N)c32)cc1", "note": "(stereo unspecified)", "growth": "-6.43% (active)"}, {"molecule": "CC(C)OC(C(=O)O)c1ccccc1", "note": "(stereo unspecified)", "growth": "129% (inactive)"}, {"molecule": "NCCCOc1cc(Cl)ccc1NC(=O)c1cc2ccccc2cc1OCCCN", "growth": "-73% (active)"}, {"molecule": "Cc1ccc(Cl)cc1N1CCN(C(=O)[C@@H]2C[C@@H]2c2ccc(F)cc2)CC1", "growth": "69.9% (inactive)"}, {"molecule": "CN(CCCN(C)CCC1CCCCC1)CCC1CCCCC1", "growth": "116% (inactive)"}, {"molecule": "CCC(C)(C)C1CCC(O)CC1", "note": "(stereo unspecified)", "growth": "83.8% (inactive)"}, {"molecule": "O=C(NC(Cc1nnc2n(Cc3ccccc3)c(=O)c3c4c(sc3n12)CCCC4)c1ccc(Cl)cc1)c1ccccc1", "note": "(stereo unspecified)", "growth": "78.5% (inactive)"}, {"molecule": "Clc1ccc2c(NCCNc3nc(N4CCOCC4)nc4ccccc34)ccnc2c1", "growth": "-65.4% (active)"}, {"molecule": "O=C1/C(=C\\c2ccccc2)CN(C(=O)c2ccccc2F)C/C1=C\\c1ccccc1", "growth": "10.1% (inactive)"}, {"molecule": "Cc1cc(N2CCCCC2)cc(C)c1-c1csc(NC(=O)c2ccncc2)n1", "growth": "21.8% (inactive)"}, {"molecule": "c1ccc(-c2ccc(-c3ccccc3)[nH]2)cc1", "growth": "91.2% (inactive)"}]}]}
